Among all 360,000 compounds or so, about 25,000 (6.9%) were called active. Not shown: some 9% with an inconclusive outcome. Many of the other results were omitted from the sample, so actives are more common in it than they were. Unmarked numbers belong to inactive results. Calls come from the whole dose curve; as a rule, active = well fitted inhibition curve with a large enough effect; inconclusive = small, poorly fitted or top-dose-only effect; inactive = flat fitted curve, though single readings scatter.
Potency is the fitted concentration of half-maximal effect.

Luciferin 4-monooxygenase (Photinus pyralis), sequence (P08659 whole entry, looked up): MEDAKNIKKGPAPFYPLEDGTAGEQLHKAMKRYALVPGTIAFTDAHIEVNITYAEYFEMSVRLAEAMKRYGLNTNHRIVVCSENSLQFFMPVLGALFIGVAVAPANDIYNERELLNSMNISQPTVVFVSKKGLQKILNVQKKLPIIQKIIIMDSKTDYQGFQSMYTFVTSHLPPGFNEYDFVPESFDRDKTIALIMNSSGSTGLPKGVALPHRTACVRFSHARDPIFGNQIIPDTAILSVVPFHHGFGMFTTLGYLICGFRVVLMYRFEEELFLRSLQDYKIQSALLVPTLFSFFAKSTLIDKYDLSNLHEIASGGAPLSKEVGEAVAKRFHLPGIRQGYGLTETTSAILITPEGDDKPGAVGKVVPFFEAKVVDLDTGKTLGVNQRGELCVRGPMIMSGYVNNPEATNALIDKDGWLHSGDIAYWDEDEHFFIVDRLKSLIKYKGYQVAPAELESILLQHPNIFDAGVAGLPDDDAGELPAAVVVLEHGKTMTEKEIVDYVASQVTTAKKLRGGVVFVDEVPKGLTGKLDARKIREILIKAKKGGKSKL

The experiment addresses Luciferin 4-monooxygenase (Photinus pyralis) (UniProt P08659). Put plainly: qHTS profiling assay for firefly luciferase inhibitor/activator using purifed enzyme and Km concentrations of substrates (counterscreen for miR-21 project).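 For activity change, negative = inhibition: plate controls were vehicle for no effect and reference inhibitor for full effect.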 Note: nearly all actives have a fitted effect of over 55% in size. The settings on record: purified FLuc, luminescence inhibition; series mostly up to 57.5 µM; activity change, negative = inhibition: at the top concentration. The essentials:
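Purified P. pyralis luciferase (10nM final) with 10uM D-luciferin and 10uM ATP (Km levels) in 50mM Tris acetate pH 7.5, 10mM Mg acetate, 0.01% Tween-20, 0.05% BSA; qHTS 6-point titration, ~60 µM downward; luminescence read.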
Take `Cc1ccc(NC(=O)CCCNC(=O)c2ccc(Cl)cc2)cc1S(=O)(=O)N1CCCCC1`: the “activity change, negative = inhibition” value was -1.07%.

Consider `O=C(Nc1cccnc1)c1cccc(S(=O)(=O)N2CCCC2)c1`, for which the “activity change, negative = inhibition” value was -2.12%.

For the compound `CC1CCCN(Cc2c(O)ccc3c(=O)c(Oc4ccc(C(C)(C)C)cc4)c(C(F)(F)F)oc23)C1` (stereo unspecified), the “activity change, negative = inhibition” value is -0.574%.

With `CCOc1ccc(CNC(=O)Cn2cc3c(n2)-c2c(oc(C(=O)N4CCCC4)c2C)CC3)cc1`, the “activity change, negative = inhibition” value was -0.775%.

In the case of `O=C(NC1CC1)c1ccc(-c2ccccc2)cc1`, the Potency was 16.9 µM (active).

`COc1ccc(C(=O)NC(=S)Nc2ccc(Cl)cn2)cc1OC`: the “activity change, negative = inhibition” value was -5.46%.

For the compound `O=C(/C=C/c1cccc([N+](=O)[O-])c1)N1CCN(Cc2ccccc2)CC1`, the “activity change, negative = inhibition” value is -10.2%.

Turning to `Cc1ccc(Cl)cc1N1CCN(C(=O)c2cn(C)c3ccc(S(=O)(=O)N(C)C4CCCCC4)cc3c2=O)CC1`, the “activity change, negative = inhibition” value is -2.62%.

With `Cc1ccc(-n2cc3ccc([N+](=O)[O-])cc3n2)cc1`, the Potency was 0.953 µM (active).

As to `O=C(c1cc(COc2c(F)cccc2F)on1)N1CCSCC1`, the Potency is 19 µM (active).

Take `CSc1ncccc1C(=O)NC1CCCCCC1`: the “activity change, negative = inhibition” value is -1.16%.

For the compound `COc1ccc(S(=O)(=O)NCc2cccn2Cc2cccc(C)c2)cc1Cl`, the “activity change, negative = inhibition” value was -8.6%.

For `CCN(C(=O)COC(=O)CCOc1cccc(C)c1)c1c(N)n(Cc2ccccc2)c(=O)[nH]c1=O`, the “activity change, negative = inhibition” value is 1.73%.

With `Cc1nc(SCC(=O)N2CC(=O)Nc3ccccc32)c2c(C)c(C)sc2n1`, the “activity change, negative = inhibition” value is 1.77%.

In the case of `Cc1ccc(C(C[N+](=O)[O-])c2c(C)cc3ccccn23)cc1` (stereo unspecified), the “activity change, negative = inhibition” value is 0.648%.

In the case of `Cc1ccc(C(=O)CCC(=O)N(C)CC(=O)Nc2c(Cl)cccc2Cl)cc1`, the “activity change, negative = inhibition” value is -16.9%.

In the case of `Cc1c(/C=N/N2C(=O)C3C4C=CC(C4)C3C2=O)c2ccccc2n1C` (stereo unspecified), the “activity change, negative = inhibition” value was 1.31%.

For the compound `O=C(/C=C/Sc1ncn[nH]1)c1ccc(Cl)cc1`, the Potency is 1.9 µM (active).

As for `O=c1c(-c2cccc(Cl)c2)c[nH]n1-c1ccccc1`, the Potency was 26.9 µM (active).

For the compound `COc1ccc(Cn2c(=O)n(-c3ccccc3C)c(=O)c3c4c(sc32)CN(C(C)=O)CC4)cc1`, the “activity change, negative = inhibition” value was 3.07%.

For the compound `O=c1c(NCc2cccs2)nccn1-c1ccccc1`, the “activity change, negative = inhibition” value is -13.3%.

Turning to `COC(=O)CCc1sc(Nc2ccc(Br)cc2)nc1-c1ccc(OC)cc1`, the “activity change, negative = inhibition” value is 1.08%.

For the compound `O=C(/C=C/c1ccccc1[N+](=O)[O-])OCC(=O)N1CCCC1`, the “activity change, negative = inhibition” value is -2.54%.

On to `O=C(Cn1c(=O)n(Cc2cccs2)c(=O)c2cccnc21)Nc1ccc(F)cc1`, for which the “activity change, negative = inhibition” value was -12.1%.

Regarding `C/C(=C\C(=O)c1cccnc1)Nc1ccc(C)c(C)c1`, the Potency was 6.75 µM (active).

Regarding `COc1ccc(CCNC(=O)CCCCn2c(=O)c3ccccc3n(Cc3ccccc3C)c2=O)cc1OC`, the “activity change, negative = inhibition” value is -1.31%.

As for `COc1ccccc1C(=O)NC(=O)COC(=O)c1ccco1`, the “activity change, negative = inhibition” value was 12.2%.

Regarding `CCOC(=O)CCc1c(C)c(C#N)c2[nH]c3ccccc3n2c1=O`, the “activity change, negative = inhibition” value is 5.14%.

In the case of `CCN(CC)c1ccc(NC(=O)CN2C(=O)c3cccnc3Oc3ccc(Cl)cc32)c(C)c1`, the “activity change, negative = inhibition” value was -1.44%.

For `Cc1ccc(S(=O)(=O)N(C)C)cc1NC(=O)c1ccccc1Br`, the “activity change, negative = inhibition” value is -3.56%.

`CCCCCCOC(=O)NCC(O)c1ccccc1` (stereo unspecified): the Potency was 12 µM (active).

`Cc1ccc(C(=O)NCCSc2c(C)[nH]c3ccccc23)cc1C`: the “activity change, negative = inhibition” value was 3.87%.

On to `CCc1cccc(NC(=O)COC(=O)c2cc(=O)c3ccccc3o2)c1`, for which the “activity change, negative = inhibition” value is -8.14%.

With `CS(=O)(=O)N1CCN(c2cccc(Cl)n2)CC1`, the “activity change, negative = inhibition” value was -0.219%.

As to `O=C(c1ccc2c(c1)N(Cc1ccccc1)C(=O)c1ccccc1S2(=O)=O)N1CCC(Cc2ccccc2)CC1`, the “activity change, negative = inhibition” value is 2.38%.

On to `COc1ccc(C)cc1N(C)C(=O)c1c(C)oc2ncnc(N3CCOCC3)c12`, for which the “activity change, negative = inhibition” value is -3.5%.

In the case of `CCN(C(=O)Cn1cnc2sc(C)c(S(=O)(=O)N3CCN(c4ncccn4)CC3)c2c1=O)c1ccccc1F`, the “activity change, negative = inhibition” value was 3.77%.

For `CSc1ccccc1C(=O)Nc1cccc(C(C)=O)c1`, the “activity change, negative = inhibition” value was 1.57%.

For the compound `CCn1c(=O)c(=O)n(CC)c2cc(N3CCCCC3)c(NC(=O)c3ccc(Cl)cc3)cc21`, the “activity change, negative = inhibition” value is 2.47%.

On to `O=C(COc1ccc(Cl)cc1)N(Cc1ccco1)Cc1ccco1`, for which the “activity change, negative = inhibition” value was -19.8%.

For `Cc1ccc(C)c(S(=O)(=O)n2nc(C)c(S(=O)(=O)N3CCC(C)CC3)c2C)c1`, the “activity change, negative = inhibition” value was -16.4%.

In the case of `COc1cc(C(=O)NN(CCC#N)C2=NS(=O)(=O)c3ccccc32)cc(OC)c1OC`, the “activity change, negative = inhibition” value is 3.16%.

On to `Cc1c(Br)c([N+](=O)[O-])nn1CC(=O)N1CCN(Cc2ccccc2)CC1`, for which the Potency was 13.5 µM (active).

For the compound `COc1ccc(C(=O)NC(Cc2ccc(OC(=O)c3ccc(OC)cc3)cc2)C(=O)O)cc1` (stereo unspecified), the Potency was 12 µM (active).

Take `Cc1cccc(C)c1NC(=O)Nc1ccccc1-n1ccnc1`: the “activity change, negative = inhibition” value was 0.683%.

As for `Cc1cccc(OC(=O)c2sc3ncn(C)c(=O)c3c2C)c1`, the Potency is 12 µM (active).

Take `CC(=O)Nc1ccc(/C=N/NC(=O)c2cccs2)cc1`: the Potency is 12 µM (active).

On to `CCCCNC(=O)C1CCCN(c2nnc(C)c3c(C)n(-c4ccc(Cl)cc4)nc23)C1` (stereo unspecified), for which the “activity change, negative = inhibition” value is -6.66%.

As to `Cc1cc(C)cc(NC(=O)CSc2ccccc2)c1`, the “activity change, negative = inhibition” value was -4.76%.

Consider `CCOC(=O)c1c(C)[nH]c(C(=O)OCC(=O)c2ccc(OC)cc2OC)c1C`, for which the “activity change, negative = inhibition” value was -8.12%.

With `COC(=O)c1ccc(N2CCOCC2)c(NC(=O)c2ccc3c(c2)OCCO3)c1`, the “activity change, negative = inhibition” value was 0.934%.
